m5-HT2A agonist: mouse Htr2a agonists via beta-arrestin recruitment, primary screen, cell-based, luminescence | 5-hydroxytryptamine receptor 2A (Mus musculus), P35363 | CHO-K1 mHTR2A beta-arrestin complementation; percent of 30 µM serotonin response | activation, % at 7.6 µM | actives 0.66% (n = 360,000) | AID 624169, 2012;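 active = activation above a run cutoff, the mean activation of all tested compounds plus 3 SD, cut at about 14% in these data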;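 also: 0% = plate median of compound wells and 100% = 30 µM serotonin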
Target sequence (P35363 whole entry, looked up): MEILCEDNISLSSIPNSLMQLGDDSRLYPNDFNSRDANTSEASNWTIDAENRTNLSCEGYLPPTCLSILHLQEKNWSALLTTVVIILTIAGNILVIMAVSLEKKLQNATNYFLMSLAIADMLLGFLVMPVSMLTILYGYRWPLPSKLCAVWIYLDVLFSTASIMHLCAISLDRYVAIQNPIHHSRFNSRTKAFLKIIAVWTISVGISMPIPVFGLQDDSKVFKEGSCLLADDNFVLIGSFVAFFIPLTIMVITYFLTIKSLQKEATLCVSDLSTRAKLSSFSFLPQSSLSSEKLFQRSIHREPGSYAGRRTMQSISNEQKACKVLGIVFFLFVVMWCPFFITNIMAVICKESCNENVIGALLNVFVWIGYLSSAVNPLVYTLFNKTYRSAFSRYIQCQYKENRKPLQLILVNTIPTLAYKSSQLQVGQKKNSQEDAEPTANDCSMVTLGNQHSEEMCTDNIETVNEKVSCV
TLR4-MyD88 BLA: inhibitors of TLR4-MyD88 association in cells, primary screen, cell-based, HeLa CL3-4, BLA complementation, FRET ratio; Toll-like receptor 4 (Homo sapiens) + Myeloid differentiation primary response protein …; HeLa CL3-4 TLR4/MyD88 BLA complementation; inhibition, % at 8.4 µM; actives 0.18% (n = 200,000); in the data active = inhibition above about 25%;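 also: 0% = vehicle and 100% = reference inhibitor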
TLR9-MyD88 block: inhibitors of TLR9-MyD88 association in cells, primary screen, cell-based, CHO, BLA complementation, fluorescence; CCF4 FRET ratio; AID 504734, 2011; inhibition, % at 4.98 µM; Toll-like receptor 9 (Homo sapiens) + Myeloid differentiation primary response protein …; actives 0.21% (n = 340,000);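 active = inhibition above the mean over all tested compounds plus 3 SD, cut at about 21% in these data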;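 also: 0% = DMSO only wells and 100% = clavulanate BLA inhibitor control wells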
NOD2-RIPK2 inh: NOD2-RIPK2 binding disruptors in cells, primary screen, fluorescence, CHO cells, BLA complementation; inhibition, % at 4.98 µM; actives 0.38% (n = 360,000); CCF4 ratio; Receptor-interacting serine/threonine-protein kinase 2 (Homo sapiens), O43353; in the data active = inhibition above about 21%;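 also: 0% = vehicle only and 100% = reference blocker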
TMEM16A act: TMEM16A chloride channel activators or potentiators, primary screen, cell-based, HTS | HEK293 TMEM16A/YFP-H148Q/I152L, iodide quench fluorescence; stronger effect = lower value | Anoctamin-1 (Mus musculus), Q8BHY3 | B-score at 10 µM | actives 0.3% (n = 340,000);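 active = fluorescence-ratio B-score plate-corrected deviation score at least 3 library SD below zero, with starting fluorescence score within 5 deviations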;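 also: channel opened by trigger with iodide after compound preincubation; score built on the fluorescence ratio of max minus min over baseline; more negative score means more quench and so TMEM16A activation or potentiation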
TMEM16A inh: TMEM16A chloride channel inhibitors, primary screen, cell-based, HTS | normalized B-score (activity score, 25-100; higher = stronger inhibition) at 10 µM | HEK293 TMEM16A/YFP iodide influx fluorescence, ionomycin | actives 1.2% (n = 310,000) | Anoctamin-1 (Mus musculus), Q8BHY3;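 active = ratio plate-corrected score three or more library SD toward inhibition, starting fluorescence score within five deviations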;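 also: score derived from kinetic fluorescence span divided by baseline fluorescence per well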
TMEM16A reconf: TMEM16A chloride channel inhibitors, confirmation, cell-based, re-confirmation; HEK293 TMEM16A/YFP-H148Q, iodide quench fluorescence; ionomycin added to raise cell calcium; actives 39% (n = 2,300); inhibition, % at 10 µM; shares compounds with TMEM16A inh;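 active = mean duplicate percent inhibition, scaled so buffer wells are 0 and the reference blocker 100, over three buffer SD above buffer mean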
TMEM16A Ca cntr: calcium mobilization in TMEM16A/YFP HEK293 cells, confirmation, counter-screen for TMEM16A inhibitor project. Fluo4 calcium mobilization. calcium response (% of ionomycin), % at 10 µM. actives 2% (n = 2,300). AID 652231, 2013. shares compounds with TMEM16A inh;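 active = duplicate-averaged calcium signal over 20% of the ionomycin maximum, relative to buffer baseline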;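 also: each well's signal is peak minus trough fluorescence divided by its pre-addition baseline; 0% = buffer wells and 100% = ionomycin wells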
Parental YFP cnt: iodide YFP quench changes in parental YFP-HEK293, counter-screen for TMEM16A inhibitor project, cell-based | ionomycin | 2,300 tested, under 10 active | YFP ratio F(max-min)/F0 at 10 µM | AID 652233, 2013 | shares compounds with TMEM16A inh;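 active = yellow fluorescent protein signal ratio exceeding the buffer control mean by over 5 SD of those controls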;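 also: ratio is mean of duplicate wells from kinetic YFP trace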
ClC-1 inh: ClC-1 chloride channel inhibition, selectivity assay for TMEM16A inhibitor project, cell-based, voltage-dependent ClC-1; 2,300 tested, under 10 active; shares compounds with TMEM16A inh; AID 652236, 2013; CHO ClC-1-YFP, iodide influx fluorescence quench; iodide control reads 0, buffer control 100; ratio percent, % at 10 µM;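 active = duplicate-mean ratio percent above the mean of iodide-only control wells, which defines zero, plus 5 of their SD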;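 also: higher percent means stronger block of ClC-1 iodide influx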
* = called active by the depositor; i = inactive; . = no result shown; ! = not confirmed by another sample. The list is not random: actives were taken first. Their share in the collection is about 2.4%.

SMILES | m5-HT2A agonist | TLR4-MyD88 BLA | TLR9-MyD88 block | NOD2-RIPK2 inh | TMEM16A act | TMEM16A inh | TMEM16A reconf | TMEM16A Ca cntr | Parental YFP cnt | ClC-1 inh
Nc1[nH]c(C(=O)c2ccccc2)c(-c2ccc(Cl)cc2Cl)c1C(=O)c1ccc(Cl)c(Cl)c1 | -1 | . | . | -14 | . | . | . | . | . | .
C=C(c1ccc(O)cc1)c1ccc(O)cc1 | 4 | -5 | -10 | -11 | i | 100* | 24%* | i | -1.1 | -15
COc1ccc(C)cc1N(CC(=O)O)S(=O)(=O)c1ccc(C)cc1 | 2 | -5 | 3 | -4 | i | i | i | i | -0.63 | -6
O=C(CN1C(=O)C2CC=CCC2C1=O)Nc1nc(-c2ccc(F)cc2)cs1 (configuration not stated) | -9 | . | 2 | -11 | i | . | . | . | . | .
CCS(=O)(=O)c1ccc(O)c(NC(=O)c2cc(OC)c(OC)c(OC)c2)c1 | -6 | 13 | -13 | -5 | i | i | i | i | -1.1 | -6
COc1cc(OC)c(NC(=O)CS(=O)(=O)Cc2nc(-c3ccc(C)cc3)oc2C)cc1Cl | 9 | 2 | 1 | 2 | i | i | . | . | . | .
COc1cc(/C=N/NC(=O)c2ccc3nc[nH]c3c2)cc(OC)c1OC(C)=O | -3 | . | -3 | 1 | . | . | . | . | . | .
O=C(Nc1ccccc1SC(=O)c1ccccc1)c1ccccc1 | 8 | . | -9 | -8 | . | . | . | . | . | .
CN(C)S(=O)(=O)N1CCC(Oc2cccc(C(=O)NCCC3=CCCCC3)c2)CC1 | 0 | . | 0 | 2 | i | 100* | 22%* | i | -1.2 | -20
Cc1ccc(C(C)(C)C)cc1S(=O)(=O)Nc1nc2ccccc2nc1Cl | -2 | . | 3 | -12 | i | 100* | 40%* | i | -1.1 | -12
COc1ccc(CNC(=O)c2csc(Cc3ccc(Cl)cc3)n2)cc1 | 0 | 10 | -9 | 5 | i | 100* | i | i | -1.2 | -10
Cc1ccc(CNC(=O)CSc2nc(C)cs2)cc1 | 2 | 3 | -5 | -5 | i | i | . | . | . | .
Cc1ccc(NC(=S)NCc2ccc3c(c2)OCO3)cc1 | -1 | -10 | 4 | 7 | i | i | . | . | . | .
CC(=O)Nc1nc2[nH]ccc2c(=O)[nH]1 | 4 | . | 1 | -9 | . | . | . | . | . | .
COc1ccc(NC(=S)NCc2ccc(S(N)(=O)=O)cc2)cc1OC | 3 | 6 | -11 | 3 | i | i | . | . | . | .
COc1ccc(-c2ccc(CN3C(C(C)C)C(=O)N(Cc4cn(CCC5OCCCO5)nn4)CCS3(=O)=O)cc2)cn1 (configuration not stated) | 2 | . | -7 | -3 | . | . | . | . | . | .
Cc1c(O)cccc1C(=O)N[C@@H](CSc1ccccc1)[C@H](O)CN1C[C@H]2CCCC[C@H]2C[C@H]1C(=O)NC(C)(C)C | -5 | . | -12 | -2 | i | 100*! | 41%* | i | -1 | -2
CSCC[C@H](NC(=O)OC(C)(C)C)c1nnc(SCc2ccccc2)o1 | 2 | 8 | -7 | -3 | i | i | . | . | . | .
O=C(NC1CCCc2ccccc21)c1ccccc1 (configuration not stated) | -2 | -14 | -2 | 0 | i | i | . | . | . | .
CCN(CC)CCCNC(=O)c1cc2nc(-c3ccccc3)cc(C(F)(F)F)n2n1 | -7 | . | 4 | 4 | i | 100* | i | i | -1.1 | -10
CC(C)Cn1c(N)c(C(=O)COC(=O)CC23CC4CC(CC(C4)C2)C3)c(=O)n(C)c1=O | 5 | 0 | -5 | -2 | i | 25* | 34%* | i | -0.81 | -10
CCOc1ccccc1NC(=O)Nc1c(C)n(-c2ccccc2)c(=O)n1C | 1 | 2 | -6 | -6 | i | 100* | i | i | -0.81 | -1
O=c1oc2cc(O)ccc2cc1S(=O)(=O)c1ccccc1 | 7 | . | -112 | -40 | i | i | . | . | . | .
CNS(=O)(=O)c1cccc(C(=O)OCC(=O)c2cc(C)n(-c3ccc4c(c3)OCO4)c2C)c1 | -6 | -9 | -5 | -1 | i | 25* | i | i | -0.95 | -8
O=C(c1cc2ccccc2oc1=O)N1CCN(CCc2ccccc2)CC1 | -13 | 11 | 1 | 1 | i | 25* | i | i | -1.1 | -15
SMILES | m5-HT2A agonist | TLR4-MyD88 BLA | TLR9-MyD88 block | NOD2-RIPK2 inh | TMEM16A act | TMEM16A inh | TMEM16A reconf | TMEM16A Ca cntr | Parental YFP cnt | ClC-1 inh
Cc1c(CC(=O)NCC(=O)N[C@H](Cc2ccccc2)C(=O)O)c(=O)oc2cc(O)ccc12 | 1 | . | -4 | 5 | i | i | . | . | . | .
CCOC(=O)c1c(NC(=O)CSc2nnc(N)s2)sc(C)c1-c1ccc(C)cc1 | 7 | -11 | -8 | -14 | i | 25* | i | i | -1.1 | -13
COc1ccccc1-c1ccc(SCc2ccccc2)nn1 | -5 | -2 | 10 | -6 | i | i | . | . | . | .
Cc1ccc(Nc2nc(-c3c(C)nc4ccccn34)cs2)cc1 | -3 | -4 | 0 | 18 | i | 25* | 32%* | i | -1.4 | -16
O=C(CCSCCC(=O)NCc1ccco1)NCc1ccco1 | . | 18 | . | . | . | i | i | i | -0.98 | -11
CCOC(=O)Cc1csc(NS(C)(=O)=O)n1 | 8 | -2 | -3 | -44 | i | i | . | . | . | .
CC(=O)C1=C(c2ccccc2)NC(=O)NC1c1cccs1 (configuration not stated) | 5 | . | 3 | -2 | i | i | . | . | . | .
CN1c2ccccc2C(O)=C(C(=S)Nc2ccc(F)c(Cl)c2)S1(=O)=O | 2 | -6 | 1 | -4 | i | 100* | 62%* | i | -1.1 | -30
CC(C)Cc1csc(NC(=O)c2ccc(Br)cc2)c1C(=O)O | -1 | . | 0 | -1 | i | 100* | i | i | -1.2 | -14
O=C(CSc1nc2ccccc2c(=O)[nH]1)N1CCOCC1 | -2 | 19 | -8 | 3 | i | i | i | i | -1.3 | -6
